Records with an inconclusive call do not appear. Calls of active or inactive are those of the source. How the source made its calls: active means hit-call score of the fitted dose curve at least 0.9, where 1 is the maximum; inconclusive means response in the unintended direction; inactive means score below 0.9.
Assay: ATG_XTT_Cytotoxicity: Cytotoxicity Assessment in the Attagene TRANS-FACTORIAL HepG2 Assay (AID 2283584);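 on AC50: XTT signal for cell number as viability in transfected HepG2 cells; cells exposed to compound for 24 h before reading; active means loss of viability signal versus DMSO baseline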
In short: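 24 h chemical exposure of reporter-transfected HepG2; XTT signal loss vs DMSO indicates cytotoxicity.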

| Structure (SMILES) | outcome | AC50 |
| --- | --- | --- |
| COC(=O)C1=C(C)NC(C)=C(C(=O)OCCN(C)Cc2ccccc2)C1c1cccc([N+](=O)[O-])c1 (stereo not given) | inactive |  |
| CCCCCCC#CC(=O)OC | inactive |  |
| CC1(C)[C@H](C(=O)OCc2cccc(Oc3ccccc3)c2)[C@@H]1C=C(Cl)Cl | inactive |  |
| COc1ccnc(CS(=O)c2nc3cc(OC(F)F)ccc3[nH]2)c1OC (stereo not given) | inactive |  |
| Nc1cc([N+](=O)[O-])ccc1Cl | inactive |  |
| CC1(C)OC[C@@H]2O[C@@]3(C(=O)O)OC(C)(C)O[C@H]3[C@@H]2O1 | inactive |  |
| O=C(O)CCCCCCCCCCC(=O)O | inactive |  |
| Cc1ccc2sc3cccc(C)c3c2c1 | inactive |  |
| C=C(C)C(=O)OCc1ccccc1 | inactive |  |
| COc1cc2ncnc(Nc3cccc(Cl)c3)c2cc1OC | inactive |  |
| O=C1NC(=O)c2ccccc21 | inactive |  |
| CC(CCO)CCCC(C)(C)O (stereo not given) | inactive |  |
| Cc1ccc(C=O)cc1 | inactive |  |
| COc1cc(C(C)(C)C)c(O)c(C(C)(C)C)c1 | inactive |  |
| Cc1cccc(Nc2ccccc2C(=O)O)c1C | inactive |  |
| Clc1sc(Cl)c(Cl)c1Cl | inactive |  |
| Nc1ccc(F)c([N+](=O)[O-])c1 | inactive |  |
| Cc1cccc(C)c1C | inactive |  |

| Structure (SMILES) | outcome | AC50 |
| --- | --- | --- |
| CCC/C=C/C=O | inactive |  |
| Cc1cccc(C)c1[N+](=O)[O-] | inactive |  |
| CCCCCCCCCCCCOCCO | inactive |  |
| CC(CC(C)(C)C)CC(C)(C)CC(C)(C)C (stereo not given) | inactive |  |
| CC(=O)/C=C/C1=C(C)CCCC1(C)C | inactive |  |
| Cc1ccc(C(C)C)cc1O | inactive |  |
| CC1CCC(C(C)(C)O)CC1 (stereo not given) | inactive |  |
| N#Cc1nc(Cl)c(Cl)c(Cl)c1Cl |  | 56.8 µM (active) |
| O=S(=O)(O)NC1CCCCC1 | inactive |  |
| Clc1cccc(Cl)n1 | inactive |  |
| CCCC(=O)OCCC(C)CCC=C(C)C (stereo not given) | inactive |  |
| c1ccc2sc(SN(C3CCCCC3)C3CCCCC3)nc2c1 | inactive |  |
| Cc1ccc(C(=O)O)o1 | inactive |  |
| CSc1nnc(C(C)(C)C)c(=O)[nH]1 | inactive |  |
| COc1c(Cl)c(Cl)c(Cl)c(Cl)c1Cl | inactive |  |
| CN(C)c1ccc(O)c2c1C[C@H]1C[C@H]3[C@H](N(C)C)C(=O)C(C(N)=O)=C(O)[C@@]3(O)C(=O)C1=C2O | inactive |  |
| C=O | inactive |  |

Reference: PubChem BioAssay (EPA / NIEHS)
